From ChEMBL document CHEMBL4513216, “Probing the Open Global Health Chemical Diversity Library for Multistage-Active Starting Points for Next-Generation Antimalarials” (ACS Infect Dis, 2020)
Out of some 69,000 compounds screened, about 8,600 (12%) showed an effect of 50% or more. The sample holds strong results, similar compounds and a random draw of the others, so the mix is not that of the screen.

These compounds were tested on Plasmodium berghei (assay: Screen against P. berghei liver stage (PbLuc), transformed with Luciferase, at 10uM). Conditions: tested at 10 uM.
Type: functional, HepG2

SMILES | INHIBITION [%]
CCn1ncc(-c2cc(C(F)F)n3nc(CCC(=O)O)nc3n2)c1C | 20.4
CCc1nc2n(n1)CC(NCc1nc(-c3ccccn3)no1)CC2 (stereo not drawn) | 4.45
Cc1nc(CN(C)C(=O)c2ccc(Cn3cnnn3)cc2)cs1 | 16.5
CC(C)S(=O)(=O)C(C)C(=O)NCc1ccccc1OCc1ccccc1 (stereo not drawn) | 42.5
O=C(CCn1c(C(F)(F)F)cc2cccnc21)N1CCCC1 | 12.3
CN(C)S(=O)(=O)c1ccc(CSCC(=O)NC(C)(C)C)o1 | 17.9
CCC(CC)NC(=O)c1cccnc1N1CCCC1c1ccccn1 (stereo not drawn) | 25.3
O=C(c1ccccn1)N1CCC2(CNS(=O)(=O)c3cnccc3O2)C1 (stereo not drawn) | 17.6
Cc1ccc(N2C[C@H](O)[C@@H](N3CCN(c4ccccn4)CC3)C2)nn1 | 6.29
Cc1cccnc1NC(=O)NCc1ccc(N2CCNC(=O)C2)cc1 | 21.7
CCn1c(C)nnc1SCCNC(=O)c1sc(C(C)C)nc1C | -12.1
CCn1cc(CN2CCC(CN3CCCCC3)CC2)cc1C#N | 6.88
CC(=O)Nc1ncc(S(=O)(=O)Nc2ccc(C)cc2)s1 | 77.2
O=C1C[C@H]2[C@@H](CCN2C(=O)c2cscn2)N1Cc1cccnc1 | 13.7
CC(C#N)CN(C)C(=O)CCNC(=O)C(C)(C)C (stereo not drawn) | -6.91
Cc1ccc([C@@H]2CN(S(=O)(=O)N(C)C)C[C@H]2N(C)C)cc1 | -11.1
Nc1ccc(-c2cnc(C3CCCN3)cn2)cn1 (stereo not drawn) | -4.175
NCCO[C@H]1C[C@@H](O)C12CCN(C1Cc3ccccc3C1)CC2 | 43
CC(=O)N1CCN(C(=O)c2ccc(-c3cccc(C)c3)[nH]c2=O)CC1 | 35.7
Cc1ccccc1-n1nc(C)c(CN(C)C(C)Cc2ccccn2)c1C (stereo not drawn) | 24
CNC(=O)Cc1csc(NC(=O)C2CSCCC(=O)N2)n1 (stereo not drawn) | 50.2
O=C(COc1ccccc1)N1CCC[C@]2(C[C@@H](OCC3CC3)CO2)C1 | 27.6

SMILES | INHIBITION [%]
CN(C)S(=O)(=O)N1C[C@H](Oc2cccnc2)[C@H]2OCCC[C@H]21 | 14.2
Cc1ccc(CN[C@@H]2COC[C@H]2c2ccc(F)cc2)cc1C | 49
Cc1nccn1-c1cc(CNC(=O)CCS(=O)(=O)C2CCCC2)ccn1 | 5.9
Cn1cccc1C(=O)N1CCO[C@@H]2CN(Cc3ccco3)C[C@@H]2C1 | 15.8
CCc1ncnc2c1CCN(Cc1ccc3c(c1)OCO3)CC2 | -6.39
Clc1ccc(CN2CCc3c(ncn3C3CC3)C2)c2ncccc12 | 66.3
c1cnc(N2CCN(CCn3ccnc3-c3ccncc3)CC2)nc1 | 50.5
CC(=O)c1cccc(OCCCC(=O)N(C)Cc2ccccn2)c1 | 3.47
O=C(C1CCC1)N1CCN(C(=O)c2cnccn2)[C@H]2CS(=O)(=O)C[C@H]21 | 23.5
CCCC(=O)NC1CCCN(c2nc3ccccc3cc2CO)C1 (stereo not drawn) | 7.19
CCC(Nc1nccc(C2CCCC2)n1)c1ncccc1C (stereo not drawn) | -24.8
CCc1nc(C)c(C(=O)NCCNc2ncccn2)s1 | 29.1
CN(C)c1ccc(C(=O)N2CCN(CC(O)C(C)(C)C)CC2)nn1 (stereo not drawn) | 7.12
O=C(C1CCC1)N1CCN(c2snc3ccccc23)CC1 | 32.8
Cc1cccc(C(=O)N2CCSCC2)c1NC(=O)c1ccsc1 | 1.56
O=C(Nc1cccc(N2CCCC2)c1)N[C@H](CCO)c1ccccc1 | 19.8
COc1cccc(C2c3c(n[nH]c3C)N=C3COC(=O)C32)c1O (stereo not drawn) | 48
COc1ncc(-c2cc(NCCN(C)C)nc3[nH]ccc23)c(OC)n1 | 49
N#Cc1cccc(N2CCCC3(C2)CN(c2ncc(F)cn2)CCO3)n1 (stereo not drawn) | 8.31
Cc1cccc(CNC2CCCc3c2cnn3Cc2ccccc2)c1 (stereo not drawn) | 26.4
CCn1nc2c(cc1=O)CN(CCCN1CCCC1=O)CC2 | 16.8
O=C(Nc1ccc2c(c1)OCO2)N1CCN(CCc2ccccc2)CC1 | 60.9

SMILES | INHIBITION [%]
CCN(C)C1COC2(CCN(C(=O)c3cccc(Cl)c3)CC2)C1 (stereo not drawn) | 0.112
CN(C(=O)Cc1ccc(F)cc1)C1CCN(c2ccccn2)CC1 | -1.14
c1cc(-c2ccc3c(c2)CCC32CCNCC2)ccn1 | 57.1
Cc1ncc(CN2CCCC(O)(c3ccc(F)cc3)CC2)n1C (stereo not drawn) | 21.255
COCCN1CCO[C@@H]2CN(Cc3ccc(C)o3)C[C@@H]2C1 | -0.554
CS(=O)(=O)CCSc1nnc(Cc2ccccc2F)o1 | 52.6
CCOCc1ccccc1NC(=O)NCC(C)(O)c1ccsc1 (stereo not drawn) | 11
Cc1nc(C2CCCN(C(=O)c3cccc4c3OCCO4)C2)no1 (stereo not drawn) | 15.3
Cc1nc(CN(CCS(C)(=O)=O)C(C)(C)C)no1 | 12.9
COC(=O)c1ccccc1NS(=O)(=O)c1c(C)nn(C)c1C | -7.93
COc1ccc(CNC(=O)CCc2c(C)noc2C)cc1F | -4.93
COCc1nc(CNC2CCC3(CCNCC3)CC2)no1 | 12.1
CC(O)(CNC(=O)c1cccnc1-n1cccn1)c1ccsc1 (stereo not drawn) | 61.1
CCNC(=O)CNC(=O)Nc1c(F)cc(F)cc1-c1ccccc1 | 7.77
Cc1ccc(CN2CCOC3(CCCN(c4cccc(F)c4)C3)C2)o1 (stereo not drawn) | 81.2
COCCN1CCC2(CC1)CC(COC)N(c1ncccn1)C2 (stereo not drawn) | 23.5
Cc1cc(CN(C)C(=O)NC2CCN(Cc3ccccn3)CC2)no1 | -26.6
CC(C)NC(=O)N1CCC(c2nnc3n2CCNC3)CC1 | 59.8
CCn1nc(C)c2c1cnn2CC(=O)NC(C)c1cccc(OC)c1 (stereo not drawn) | 49.9
N#Cc1cccc(CN2CCCC2Cn2cncn2)c1 (stereo not drawn) | 7.18
CN(C)CCO[C@H]1CN(Cc2ccc3c(c2)OCO3)[C@@H]2COC[C@H]12 | 33
CC(NCc1ccsc1)c1ccc(OCc2nccn2C)cc1 (stereo not drawn) | 69.5

SMILES | INHIBITION [%]
Cn1c(Cn2ccnc2)nnc1C1CCN(C(=O)c2cccnc2)CC1 | -27.4
Cc1cc(C)c2cc(C(=O)N3CCNC(=O)C3)[nH]c2c1 | 14.3
Cc1nn(C)c(N(C)C)c1CNCc1cccnc1-n1cncn1 | 26.1
CC1CCN(c2nc3c(cnn3-c3ccccc3)c(=O)[nH]2)CC1 | 89.6
Cc1ncc(-c2ccnc(N3CCC[C@@H]3CO)n2)c(-c2cccnc2)n1 | 20.4
CCC(NC(=O)CCCNC(=O)OC)c1cc(F)ccc1F (stereo not drawn) | -13.6
Cc1cc(-c2cnc(C(C)C)nc2CN(C)C(=O)c2ccccn2)on1 | 30.4
Cc1cc(N(C)CCCn2cccn2)nc(N)n1 | 75.2
COCC1CCCN(C(=O)c2ccc(NC(=O)CC(C)C)c(C)c2)C1 (stereo not drawn) | 4.97
CN1CCC(N(C)C(=O)Nc2ccc(Cl)cc2)CC1 | -5.64
Cc1[nH]c2c(C)cccc2c1CC(=O)N(C)CCN(C)C | 34.15
N#Cc1cccc(C(=O)N2CCn3c(Cn4cncn4)cnc3C2)c1 | -17.2
O=C(NC1CC1)c1cc(NC(=O)N2CCSCC2)ccc1Cl | 57.6
CN(CCSc1ccccc1)C(=O)c1cn2c(n1)CNCC2 | 66.5
Cc1ccc(S(=O)(=O)NC(=O)CCC(F)(F)F)cc1N(C)C | 13.139
CCN1CCC(CC(=O)N2CCN(c3ccccc3OC)CC2C)CC1 (stereo not drawn) | 21.2
CN(C(=O)Cc1ccccc1Cl)C1CCN(c2ccccn2)CC1 | 60.5
CCOc1ccc(CNC(C)c2c(C)nn(C)c2C)cc1 (stereo not drawn) | -88.5
Cc1cc(-c2cnc(N3CCC(O)CC3)nc2C(C)C)on1 | 59.4
CC(=O)N(C)c1nc(CN2CCCC2c2cnn(C)c2)cs1 (stereo not drawn) | 50.3
Cc1nn(S(=O)(=O)c2ccc(Cl)cc2)c(C)c1C | 9.52
CC(C)c1cc(NC2CCCN(C(=O)c3cccs3)C2)ncn1 (stereo not drawn) | 80

SMILES | INHIBITION [%]
Cc1ncccc1C(=O)Nc1cccc(Cn2ccccc2=O)c1 | 38.5
COc1c(NC(=O)N(C)CCOc2ccccc2)c(C)nn1C | -24.6
Cc1cc(NC(=O)CNC(C)(C)c2nc(C)c(C)s2)no1 | 26.6
Cc1nc2cc(OCc3nc(C(=O)NC(CO)CO)co3)ccc2s1 | 29.4
O=c1n(CCNCc2ccc(-c3ccccc3)cc2)nc2ccccn12 | 35.7
Cc1cccc(N2CC3(CCN(C(=O)NC(C)C)C3)CC2=O)c1 (stereo not drawn) | 14.6
Cc1c(CCC(=O)N2CCOC(c3cnccn3)C2)cnn1C (stereo not drawn) | -10.4
CCC(=O)Nc1cc(Br)cnc1OCC(F)(F)F | 67.1
CN(CC(O)C(F)(F)F)C(=O)Nc1cccc(N2CCCC2)c1 (stereo not drawn) | -16.4
Cn1cc(CN2CCC3(CC2)CCN(Cc2ccccn2)CC3)cn1 | 41.2
CN(CCCc1cnn(C)c1)c1nccc(-c2cc(C(=O)O)ccn2)n1 | 21.2
CCN(CC)C(=O)Nc1ccc(C(=O)N(C)C)c(C)c1 | 19.7
COCC(=O)N1CCCC2(CCN(CCN3CCCC3)CC2)C1 | -12.1
O=c1c2cc3c(cc2nnn1Cc1ccccc1Cl)OCCO3 | 57.3
NC(=O)CCC1CCCN(c2ccnc3cc(F)ccc23)C1 (stereo not drawn) | 79.3
CN1CCN(S(=O)(=O)c2cccc(F)c2)c2ccccc21 | 46.6
Cc1cccc(CN(Cc2ccc(C)o2)C2CC(C)(C)NC(C)(C)C2)n1 | 53.5
COc1ccc(-c2c[nH]c(C3CC(=O)N(CC(C)C)C3)n2)cc1 (stereo not drawn) | -15
CCN(Cc1cccc(C)c1)Cc1nc2c(cnn2C)c(=O)[nH]1 | 49.1
Cc1csc(N2CCCN(C(=O)CCN3CCCC3=O)CC2)n1 | -21.8
